Compounds with a hit are over-represented: about 21% of the library has one in this group of screens.
MRP reversal – compounds reversing MRP-mediated drug resistance | 85,000 compounds, 0.04% hits | differential viability (reversal), % at 10 µM | H69AR cells + 2 uM doxorubicin, CellTiter-Glo, 72 h;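 active = viability drop by adding the cancer drug above about 55%, with treated viability meeting a 40% cutoff, limit read from the data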;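 note: viability without doxorubicin minus viability with 2 µM doxorubicin for each compound; larger differential means the compound sensitizes cells more to doxorubicin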
CYP2C19 activ – cytochrome P450 2C19 (human) activation; recombinant CYP2C19, luciferin-H EGE luminescence; hits give high values; 0 = fully inhibited enzyme, 1 = untreated enzyme; P33261; 96,000 tested, under 10 active; activation factor at 5 µM;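 active = activation factor of at least 2 at 5 µM in the primary screen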;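 note: 0 = wells with 2.5 mM tranylcypromine and 1 = vehicle-only wells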
Target sequence (P33261 whole entry, looked up): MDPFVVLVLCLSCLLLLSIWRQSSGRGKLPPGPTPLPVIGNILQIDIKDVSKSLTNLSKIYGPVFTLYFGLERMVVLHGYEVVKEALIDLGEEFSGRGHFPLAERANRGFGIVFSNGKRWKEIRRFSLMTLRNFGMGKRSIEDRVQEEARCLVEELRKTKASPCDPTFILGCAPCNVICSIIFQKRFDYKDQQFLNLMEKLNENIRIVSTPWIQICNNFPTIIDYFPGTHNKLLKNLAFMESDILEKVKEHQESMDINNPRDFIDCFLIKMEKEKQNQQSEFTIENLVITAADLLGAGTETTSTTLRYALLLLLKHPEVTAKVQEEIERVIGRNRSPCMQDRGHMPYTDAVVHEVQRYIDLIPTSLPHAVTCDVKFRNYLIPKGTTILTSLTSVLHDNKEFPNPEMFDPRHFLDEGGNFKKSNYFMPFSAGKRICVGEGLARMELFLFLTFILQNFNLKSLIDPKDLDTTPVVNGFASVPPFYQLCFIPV
CYP2C9 act – increases human cytochrome P450 2C9 activity. P11712. recombinant CYP2C9, luciferin-H conversion, luminescence; hits give high values; factor 1 = untreated enzyme, 0 = blocked. 96,000 compounds, 1.4% hits. activation factor at 5 µM;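 active = activation factor of 2 or more for CYP2C9 at a 5 µM dose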;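 note: 0 = sulfaphenazole-blocked wells and 1 = vehicle-only wells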
CYP2C19 inhib – blocks human cytochrome P450 2C19 | 96,000 compounds, 21% hits | inhibition, % at 5 µM | CYP2C19 Supersomes, luciferin-H EGE luminescence, 30 min;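 active = CYP2C19 inhibition above a set limit at 5 µM in the primary screen, cut at about 50% in these data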;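 note: plate controls were negative control wells for no effect and 2.5 mM tranylcypromine positive control for full effect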
MRP-1 activ – activates MRP-1; H69AR cells + doxorubicin, viability rescue, CellTiter-Glo; viability increase, % at 10 µM; AID 799; 140,000 compounds, 0.61% hits;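 active = viability gain under doxorubicin at or above a set limit, the compound median plus 3 SD, cut at about 4.7% in these data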;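 note: MRP-1 overexpressing cells given doxorubicin 25 µM after compound pretreatment; 18-22 h compound pretreatment then 72 h with doxorubicin before readout; 0% = doxorubicin-only wells and 100% = vehicle-treated cells without doxorubicin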
CYP2C9 inh – blocks human cytochrome P450 2C9 | P11712 | CYP2C9 Supersomes, luciferin-H conversion, luminescence | inhibition, % at 5 µM | 96,000 compounds, 20% hits;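 active = blocking of liver enzyme CYP2C9 beyond about 50% at 5 µM, limit read from the data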
* hit, by the source's call; x = no result shown.

SMILES	MRP reversal	CYP2C19 activ	CYP2C9 act	CYP2C19 inhib	MRP-1 activ	CYP2C9 inh
NS(=O)(=O)c1ccc(NC(=O)C2CCCO2)cc1 (centres undefined)	-26.7	1	1.1	3.2	-0.9	-10.3
C=C(C)CSc1nc2nc(C)c(Br)cc2[nH]1	-2.0	0.4	0.6	55.3*	-1.2	39.8
Cc1ccc(CNc2ncnc3cc(Cl)ccc23)o1	3.5	0.3	0.5	66.8*	-5.0	53.9*
Cc1cc(C)n(CCOc2ccc(Cl)cc2Cl)n1	x	0	1.1	96.8*	1.0	-7.3
C#CCOCCOCCOCCNc1nc(N2CCN(C(=O)[C@H](C(C)C)n3cc(CCO)nn3)CC2)nc(N2CCN(C(=O)[C@H](CCCCN)n3cc(CCCC)nn3)CC2)n1	x	x	x	x	0.2	x
COc1ccc(/C=N/NC(=O)C(C)n2cnc3ccccc3c2=O)cc1OC (centres undefined)	x	x	x	x	-1.9	x
O=C(Nc1ccc(Oc2ccccc2)cc1)c1cnc2n(c1=O)CCS2	5.3	1	0.9	0.9	6.0*	5.3
C/C(=N/N=C1/NC(=O)CC(C(=O)Nc2ccccc2)S1)c1cccs1 (centres undefined)	x	x	x	x	-2.0	x
O=C(NCc1cccnc1)c1cnc2n(c1=O)CCS2	-7.5	x	x	x	-1.5	x
COc1ccc(CN(C)CC(=O)Nc2ccccc2C(F)(F)F)c(OC)c1	x	x	x	x	-1.8	x
COc1ccc(CNC(=O)Nc2cccs2)cc1OC	x	0.6	0.9	40.9	-0.9	5.4
C/C(=N\NC(=O)c1cccc(S(=O)(=O)Nc2ccccc2Cl)c1)c1ccc(-n2ccnc2)cc1	x	0	0	99.1*	-1.7	100.0*
N#Cc1nc(Cc2ccccc2)oc1NCc1ccccc1Cl	4.5	0.4	0.4	62.7*	-2.6	55.8*
CCOC(=O)C1=C(C)NC(C)=C(C(=O)OCC)C1/C=C/c1ccccc1	x	0.3	0.3	68.4*	-2.0	70.1*
CCN(CC)C(=O)CCc1nc2sc3c(c2c(=O)[nH]1)CCCC3	6.5	0.4	0.5	64.8*	-2.3	46.8
Cc1cc(C)c2c(N=CN(C)C)c(C(=O)N3CCN(c4ncccn4)CC3)sc2n1	0.2	0.6	0.3	36.9	-0.6	68.6*
O=C(Nc1ccc(Nc2ccccc2)cc1)C(Cl)(Cl)Cl	x	x	x	x	-2.7	x
CCC(C)NC(=O)c1ccccc1NS(=O)(=O)c1ccc(OC)c(OC)c1 (centres undefined)	9.5	0.2	1.4	79.6*	-3.3	-35.2
Cc1c(Cl)cccc1N1C(=O)C2ON(c3ccccc3)C(c3cccnc3)C2C1=O (centres undefined)	-0.2	0.4	0.6	56.4*	-1.1	42.0
COc1ccc(NC(=O)COC(=O)CCCc2c[nH]c3ccccc23)cc1	-1.0	0.2	0.2	83.9*	-0.5	81.2*
COc1cccc(C2=NOC(C(=O)Nc3cccc(C(C)=O)c3)C2)c1OC (centres undefined)	0.9	0.4	1.8	58.4*	-0.2	-79.9
Nc1nc2n(n1)C(c1ccccc1)CC(c1ccc(F)cc1)N2 (centres undefined)	3.1	0	0.1	97.8*	0.4	93.3*
NC(=O)/C(=C\c1ccccc1)NC(=O)/C=C/c1ccccc1	x	x	x	x	-0.6	x
CN1CCN(C(=O)c2ccc3c(=O)n(CCc4ccccc4)c(=S)[nH]c3c2)CC1	8.8	x	x	x	x	x
O=C(Nc1ccc(Cl)cc1C(=O)Nc1ccncc1)c1ccco1	-4.7	1	1.2	-0.5	-2.3	-21.3
O=C(COc1ccc(Cl)cc1)Nc1ccc(Cl)cn1	6.8	0.3	0.8	68.1*	-0.4	20.1
O=C(Nc1cccc(F)c1)C1C2C=CC3(CN(CCCN4CCOCC4)C(=O)C13)O2 (centres undefined)	-12.3	1.1	1.1	-9.3	-0.1	-6.8
C/C(=N/NC(=O)Cc1ccccc1)c1ccc(C)s1	x	x	x	x	3.0	x
CC(C)CNC(=O)c1cccc(NC(=O)Cc2ccc(Br)cc2)c1	x	x	x	x	6.2*	x
O=C(c1cccnc1)N1CCN(C(=O)c2ccco2)CC1	-1.7	x	x	x	0.8	x

Source: PubChem BioAssay (several laboratories)
